Hits are enriched below; roughly 3.8% of the tested compounds scored in any of these assays.
ADAM10 inh: ADAM10 inhibition, QFRET primary screen. O14672. recombinant ADAM10, EDANS/DABCYL FRET peptide cleavage, 3 h. inhibition, % at 7 µM. 370,000 compounds, 0.62% hits. AID 720582;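 active = inhibition above a per-campaign cutoff equal to the mean of compounds falling between control-based bounds plus 3 SD, cut at about 20% in these data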
Target sequence (O14672 214-748 limits assumed): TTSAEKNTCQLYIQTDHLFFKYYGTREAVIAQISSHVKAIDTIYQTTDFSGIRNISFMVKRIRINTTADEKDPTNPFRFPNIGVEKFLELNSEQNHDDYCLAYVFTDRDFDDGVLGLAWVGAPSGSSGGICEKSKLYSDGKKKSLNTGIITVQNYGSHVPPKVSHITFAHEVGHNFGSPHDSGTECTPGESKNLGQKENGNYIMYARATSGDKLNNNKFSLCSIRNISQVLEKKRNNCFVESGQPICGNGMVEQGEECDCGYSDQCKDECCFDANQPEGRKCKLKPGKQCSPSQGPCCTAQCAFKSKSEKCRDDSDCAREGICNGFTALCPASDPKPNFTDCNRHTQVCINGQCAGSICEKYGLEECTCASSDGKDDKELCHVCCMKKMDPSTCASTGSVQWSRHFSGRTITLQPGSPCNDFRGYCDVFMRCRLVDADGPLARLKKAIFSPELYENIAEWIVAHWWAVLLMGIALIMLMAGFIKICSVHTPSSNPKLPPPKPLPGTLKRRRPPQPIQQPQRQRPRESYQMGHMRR
proKLK7 act: activates the human kallikrein-7 zymogen; P49862; purified proKLK7, EDANS-DABCYL substrate fluorescence; 100% is mature enzyme control, 0% vehicle; activation, % at 7 µM; 370,000 compounds, 0.9% hits;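 active = activation above the mean of all tested compounds plus 3 SD, computed per campaign excluding outliers beyond control limits, cut at about 13% in these data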
Target sequence (P49862 whole entry, looked up): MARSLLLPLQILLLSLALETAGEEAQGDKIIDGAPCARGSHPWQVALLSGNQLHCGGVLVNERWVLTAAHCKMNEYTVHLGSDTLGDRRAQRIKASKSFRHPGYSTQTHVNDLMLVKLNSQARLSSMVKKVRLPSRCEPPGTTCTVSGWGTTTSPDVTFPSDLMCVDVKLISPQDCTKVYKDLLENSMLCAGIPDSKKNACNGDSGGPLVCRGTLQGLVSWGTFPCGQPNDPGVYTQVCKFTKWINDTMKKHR
rRNA inh HTS: inhibitors of bacterial rRNA selective over humanized ribosomes | GFP signal change (wild-type ribosome), % (concentration not given with the values) | E. coli WT GFP vs humanized-ribosome RFP mutants, fluorescence, 24 h; stronger effect = lower value; DMSO median 0, no signal -100 | AID 720706 | 350,000 compounds, 1.6% hits;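 active = significant combined selectivity score with lowered wild-type GFP, culture density cut under 30%, mutant RFP and density less affected; inactive = any of these conditions unmet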
FGF22 binding: shifts melting point of recombinant human FGF22; Q9HCT0; recombinant FGF22 thermal shift, SYPRO orange fluorescence; percent of sucrose octasulfate shift, DMSO zero; activity (Tm shift, normalised), % at 9.99 µM; 340,000 compounds, 1.5% hits;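 active = mean Tm shift, scaled 0 neutral to 100 positive control, at about 1.3% or above, every replicate too, limit read from the data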
ADAM17 inh: ADAM17 inhibition, QFRET primary screen. P78536. recombinant ADAM17, EDANS/DABCYL FRET peptide cleavage. inhibition, % at 6.95 µM. 370,000 compounds, 0.83% hits;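 active = inhibition above the mean of compounds lying between control limits plus 3 SD, set per campaign, cut at about 8.5% in these data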
KLK7 act conf: confirmation of human kallikrein-7 zymogen activators; shares compounds with proKLK7 act; purified proKLK7, EDANS-DABCYL substrate fluorescence; scaled: vehicle 0, mature enzyme 100; activation, % at 7 µM; 3,200 compounds, 68% hits;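 active = activation, as change over the incubation, above the mean of all tested compounds plus 3 SD, cut at about 13% in these data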
EDANS-DABCYL int: counter-screen for kallikrein-7 activators: EDANS-DABCYL optical interference; AID 686952; shares compounds with proKLK7 act; activation, % at 7 µM; EDANS-DABCYL substrate fluorescence interference, no enzyme, 4 h; solvent 0%, active enzyme control 100%; 3,200 compounds, 80% hits;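 active = activation above the all-compound mean plus 3 SD, ignoring values outside control-based bounds, cut at about 4.8% in these data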;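 also: value is the 4 h activation minus the activation read at time zero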
EDANS interf: optically interferes with EDANS-DABCYL fluorescence, kallikrein-7 activator counter-screen | shares compounds with proKLK7 act | EDANS-DABCYL peptide fluorescence interference, no enzyme | EC50, µM | 250 compounds, 20% hits;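 active = compounds that raise the fluorescence signal in this interference counterscreen, with EC50 at or below 10 µM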;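 also: intact quenched peptide substrate alone read at 355 nm excitation and 520 nm emission; signal is fluorescence gain from T0 to T4 after four hours at room temperature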
Of the large screens only hits and unclear results are named; the others gave an inactive call (follow-up assays come after a bar, where shown).

O=C(c1ccc(F)cc1)c1cc2ccc(O)cc2oc1=O	none
CC1=C(C(=O)Nc2ccccn2)C(c2cn(C)nc2C)C2=C(CCCC2=O)N1 (stereo unspecified)	proKLK7 act 15 | KLK7 act conf 19 | EDANS-DABCYL int 21
Cc1cccc(-[n+]2c(C)cc(C)c3c(=O)[nH]c(=O)[nH]c32)c1	proKLK7 act 29 | KLK7 act conf 42 | EDANS-DABCYL int 53
CCN(CC)c1ccc(Nc2cc3n(c(=O)n2)CCc2cc(OC)c(OC)cc2-3)cc1	proKLK7 act 21 | KLK7 act conf 72 | EDANS-DABCYL int 74
CCN1C(=O)c2cccc3c(Cl)ccc1c23	none
CCOC(=O)/C=C1\NC(C)(C)Cc2cc(OC)c(OC)cc21	none (no result: rRNA inh HTS, FGF22 binding)
N#Cc1cccc(-c2ccc(C3[C@@H]4CN(C(=O)Nc5ccc6c(c5)OCO6)C[C@H]3N4)cc2)c1 (stereo partly specified)	none (no result: ADAM10 inh, proKLK7 act, FGF22 binding, ADAM17 inh)
Cc1cc(C)[n+](-c2ccc(C(C)C)cc2)c2[nH]c(=O)[nH]c(=O)c12	proKLK7 act 27 (no result: rRNA inh HTS, FGF22 binding) | KLK7 act conf 61 | EDANS-DABCYL int 65
CCc1ccc(OCC2c3cc(OC)c(OC)cc3CCN2C(=S)NC)cc1 (stereo unspecified)	none
C[C@H](CO)N1C[C@H](C)[C@H](CN(C)C(=O)c2ccccn2)Oc2cc(C#CC3CC3)ccc2S1(=O)=O	none (no result: ADAM10 inh, proKLK7 act, ADAM17 inh)
Cc1noc(C)c1NC(=O)N[C@H]1CC[C@@H](CC(=O)N2CCCCC2)O[C@@H]1CO	none (no result: ADAM10 inh, proKLK7 act, ADAM17 inh)
COC(=O)CC1Sc2ccccc2NC1=O (stereo unspecified)	none (no result: rRNA inh HTS, FGF22 binding)
CCC(=O)Nc1ccc2c(c1)C(=O)N(C)[C@H]1CC[C@@H](CC(=O)NCC3CCCCC3)O[C@@H]1CO2	none (no result: ADAM10 inh, proKLK7 act, ADAM17 inh)
COc1cc(CCC(=O)OCC(=O)N(CC(C)C)C2CCS(=O)(=O)C2)cc(OC)c1OC (stereo unspecified)	none
Cc1ccc2nc3ccc(N4CCN(C)CC4)nn3c(=O)c2c1	proKLK7 act 40 (no result: rRNA inh HTS, FGF22 binding) | KLK7 act conf inactive | EDANS-DABCYL int 13
CCCNC(=O)N1CC2(CCN(S(=O)(=O)c3ccc(OC)cc3)CC2)c2c(n(C)c3cc(OC)ccc23)[C@@H]1CO	none (no result: ADAM10 inh, proKLK7 act, ADAM17 inh)
CCOC(=O)c1c(-c2ccccc2)oc2ccc(OCC(=O)O)cc12	proKLK7 act 25 | KLK7 act conf 25 | EDANS-DABCYL int 25
COc1ccc2c(c1OC)C(=O)OC2CC(=O)c1ccc2c(c1)OCO2 (stereo unspecified)	proKLK7 act 17.7 (no result: rRNA inh HTS, FGF22 binding) | KLK7 act conf inactive | EDANS-DABCYL int 11.6
c1ccc2c(c1)NC(c1ccncc1)n1c-2nc2ccccc21 (stereo unspecified)	proKLK7 act 29 (no result: rRNA inh HTS, FGF22 binding) | KLK7 act conf inactive | EDANS-DABCYL int inactive
COc1ccc(OC)c(/C=C/c2nc3ccccc3[nH]c2=O)c1	none
CC(C)=CCn1c2ccc(NC(=O)Nc3cccnc3)cc2c(=O)n1C	proKLK7 act 21 | KLK7 act conf inactive | EDANS-DABCYL int 9.4
Cc1ccc(S(=O)(=O)N2CC[C@@H]3[C@@H](CO)Nc4ccc(Br)cc4[C@@H]32)cc1	none (no result: ADAM10 inh, proKLK7 act, ADAM17 inh)
S=C(NCCCN1CCOCC1)N1CCN(c2nc(-c3ccc(Cl)cc3)cs2)CC1	none
Cn1c(C(=O)N2COCC2(C)C)cc2c(=O)n3ccccc3nc21	proKLK7 act 48.0 (no result: rRNA inh HTS, FGF22 binding) | KLK7 act conf 74.4 | EDANS-DABCYL int 69.9
Cc1ccccc1C1N=C2Oc3ccccc3C=C2C(=O)N1 (stereo unspecified)	proKLK7 act 35 | KLK7 act conf 72 | EDANS-DABCYL int 73
Cc1nc2ccccc2n1-c1nc(-c2ccco2)cc(C(F)(F)F)n1	none (no result: rRNA inh HTS, FGF22 binding)
C[C@@H]1CCCCO[C@@H](CN(C)Cc2ccc(C(=O)Nc3ccccc3N)cc2)[C@@H](C)CN([C@H](C)CO)C(=O)c2cc(NC(=O)Cc3ccccc3)ccc2O1	none (no result: ADAM10 inh, proKLK7 act, ADAM17 inh)
CC(=O)Nc1ncnc2c1c(-c1ccc(Cl)cc1)nn2C(C)(C)C	proKLK7 act 13 | KLK7 act conf inactive | EDANS-DABCYL int inactive
CO[C@@H]1CC[C@@H]2CCOc3ccc(C#N)cc3C(=O)N(C)C[C@@H](C)C(=O)N(C)C[C@H]1O2	none (no result: ADAM10 inh, proKLK7 act, ADAM17 inh)
O=C(O)CCc1nn2c3ccccc3n(CCO)c2nc1=O	none
CC1CCN(Cc2cc(=O)oc3cc(O)c(Cl)cc23)CC1	proKLK7 act 48 | KLK7 act conf 70 | EDANS-DABCYL int 71
CO[C@@H]1CN(C)C(=O)c2ccc(NC(C)=O)cc2OC[C@@H](C)N(CC2CCCCC2)C[C@H]1C	none (no result: ADAM10 inh, proKLK7 act, FGF22 binding, ADAM17 inh)
COC(=O)[C@@H]1C[C@@]2(O)[C@@H](O)[C@@H](O)[C@@H](O)C[C@H]2N1Cc1ccc(C(F)(F)F)cc1	none
N#Cc1c(N)n(CCNC(=O)c2ccccc2)c2nc3ccccc3nc12	proKLK7 act 42.1 | KLK7 act conf 68.5 | EDANS-DABCYL int 59.2
O=C(c1cccn2c(=O)c3ccccc3nc12)N1CCN(Cc2ccc3c(c2)OCO3)CC1	proKLK7 act 15.5 (no result: rRNA inh HTS, FGF22 binding) | KLK7 act conf 21.6 | EDANS-DABCYL int 27.9
COC(=O)Cn1c2ccccc2c(=O)n1C(C)CBr (stereo unspecified)	proKLK7 act 66.7 | KLK7 act conf 62.2 | EDANS-DABCYL int 55.1
Cc1cccc2sc(NNC(=O)c3cc(=O)c4ccccc4o3)nc12	none
Cc1cccc(S(=O)(=O)N2CC[C@@H]3[C@H]2c2cc(C#Cc4cccnc4)ccc2N[C@@H]3CO)c1	none (no result: ADAM10 inh, proKLK7 act, ADAM17 inh)
COc1cccc2c(=O)c3ccccc3oc12	proKLK7 act 13 | KLK7 act conf 15 | EDANS-DABCYL int 21
NC(=O)c1c(NC(=O)c2ccccc2)sc2c1CCC2	proKLK7 act 90 | KLK7 act conf inactive | EDANS-DABCYL int inactive
O=C1CC(C(=O)Nc2ccc(Cl)cc2)n2ncnc2N1 (stereo unspecified)	none
C[C@@H]1CN([C@H](C)CO)C(=O)c2cc(C3=CCCCC3)cnc2O[C@@H]1CN(C)C(=O)Cc1cccnc1	none (no result: ADAM10 inh, proKLK7 act, ADAM17 inh)
Cc1ccccc1-n1c(SCC(=O)N2CCC(C(=O)O)CC2)nnc1-c1ccncc1	none
CC(=O)Nc1cccc(NC(=O)CSc2ncc(C(=O)Nc3ccccc3)c(=O)n2C)c1	proKLK7 act 100.0 | KLK7 act conf inactive | EDANS-DABCYL int 13.2
COC(=O)C1=C(C)N(Cc2cccc(C(F)(F)F)c2)C(=NCc2ccccc2C(F)(F)F)NC1c1cccc(C(F)(F)F)c1 (stereo unspecified)	none
Cn1cnc(S(=O)(=O)N[C@@H]2CC[C@H](CC(=O)Nc3ccc(-c4ccccc4)cc3)O[C@@H]2CO)c1	none (no result: ADAM10 inh, proKLK7 act, ADAM17 inh)
Oc1ccc(C=Nc2ccccc2-c2nc3ccccc3[nH]2)c(O)c1	proKLK7 act 38 | KLK7 act conf inactive | EDANS-DABCYL int inactive
CC(C)(C)c1ccc2c(c1)OC(C(=O)N/N=C\c1ccc(-c3cccc(C(=O)O)c3)o1)CO2 (stereo unspecified)	none
CN1C(=O)c2cc(NC(=O)c3ccc(F)c(F)c3)ccc2OC[C@@H]2O[C@H](CC(=O)O)CC[C@@H]21	none (no result: ADAM10 inh, proKLK7 act, ADAM17 inh)
COc1ccc(OC)c(/C=C/C(=O)N(C)CC(=O)Nc2ccc(N3CCOCC3)cc2)c1	proKLK7 act 21 | KLK7 act conf 19 | EDANS-DABCYL int 15 | EDANS interf inactive

Screening results: PubChem, several laboratories
